Source: PubChem BioAssay
Nrf2 activator = activators of Nrf2 (ARE) signaling. AREc32 ARE-luciferase reporter (MCF7-derived line), luminescence, 24 h. Potency, µM (titrated, usually from 46.1 µM), without a hit: at the highest dose activation, hits mostly activators. 0.31% of 410,000 active; note: potency is the fitted concentration of half-maximal effect; % of control where 0% means no effect; nearly all actives have a fitted effect of over 65% in size
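For detection, Steady-Glo was added and plates sat 30 min at RT; before that, AREc32_Fluc cells grown overnight in OPTI-MEM/5% FBS had been treated with 23 nL compound for 24 hr at 37 deg C.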
A549 tox = A549 cytotoxicity, counter-screen for Nrf2 inhibitors; A549 ARE-Fluc cells, CellTiter-Fluor viability, 18-24 h; Potency, µM (series often up to 46 µM), inactives show at the top dose activity change, negative = cytotoxicity, hits mostly inhibitors; 0.16% of 390,000 active; AID 504648; note: potency is the fitted concentration of half-maximal effect; % is set by controls: 0 for no effect and ±100 for the full control effect
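Cytotoxicity counterscreen: CellTiter-Fluor fluorescence was measured in A549 ARE_Fluc cells after 18-24 h of compound exposure in a concentration series. The subsequent BugLite luminescent read reports ARE-luciferase activity.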
mIDH1 inhibitor = human IDH1 R132H inhibition. O75874. 0.093% of 390,000 active. Potency, µM (series often up to 76.6 µM), without a hit: at the highest dose activity change, negative = inhibition, actives largely listed as inhibitors. IDH1-R132H enzyme, NADPH consumption, diaphorase/resazurin fluorescence; note: potency is the fitted concentration of half-maximal effect; % is set by controls: 0 for no effect and ±100 for the full control effect; nearly all actives have a fitted effect of over 65% in size
Target sequence (O75874 whole entry R132H, stated change not applied): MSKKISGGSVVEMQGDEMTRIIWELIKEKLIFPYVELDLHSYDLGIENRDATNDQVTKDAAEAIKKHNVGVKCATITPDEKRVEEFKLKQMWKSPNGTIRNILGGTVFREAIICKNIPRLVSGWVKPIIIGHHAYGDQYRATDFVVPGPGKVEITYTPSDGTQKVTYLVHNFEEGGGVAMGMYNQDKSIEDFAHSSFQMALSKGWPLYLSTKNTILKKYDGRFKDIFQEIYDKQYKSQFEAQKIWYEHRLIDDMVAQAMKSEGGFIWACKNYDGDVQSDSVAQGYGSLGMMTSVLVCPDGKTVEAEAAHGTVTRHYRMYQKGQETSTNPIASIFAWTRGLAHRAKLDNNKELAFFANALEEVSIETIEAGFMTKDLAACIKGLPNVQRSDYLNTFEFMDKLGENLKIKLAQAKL
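IDH1-R132H (0.5 ug/mL dispensed) in pH 7.5 Tris buffer was preincubated 30 min with compound, then given a substrate mix of 0.016 mM NADPH and 2 mM alpha-KG for 80 min at room temperature; remaining NADPH was read by diaphorase/resazurin fluorescence.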
Giardia killer = kills Giardia lamblia | Giardia lamblia trophozoite viability | activity change, % at 7.66 µM, hits read low | 0.15% of 340,000 active | AID 540267; in the data active = activity change below about -80%; inconclusive = between about -30% and that limit;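 note: parasites exposed to compound for two days anaerobically before the ATP read; % is set by controls: 0 for no effect and ±100 for the full control effect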
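Giardia lamblia trophozoites (100 cells/well) were incubated with compounds for 48 h at 37 deg C under anaerobic conditions. Viability was read as ATP content by one-step luminescence after 15-30 min at room temperature.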
Nrf2 block = Nrf2 pathway inhibition; A549 ARE-Fluc reporter, luciferase luminescence, 18-24 h; Potency, µM (titrated, usually from 46 µM), for inactives: at the top dose activity change, negative = inhibition, most hits filed as inhibitors; 2.1% of 360,000 active; note: potency is the fitted concentration of half-maximal effect; % is set by controls: 0 for no effect and ±100 for the full control effect; nearly all actives have a fitted effect of over 60% in size
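Reporter: ARE-Fluc in A549. Exposure: 18-24 h, 37 °C, 5% CO2, 5% FBS OPTI-MEM. Readouts: fluorescent cytotoxicity (CellTiter-Fluor), then luminescent Nrf2 signal after BugLite.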
Anesthetic bind = binds horse apoferritin like a general anesthetic. apoferritin/1-aminoanthracene competitive binding, fluorescence. Potency, µM (highest dose often 77.5 µM), inactives show at the top dose activity change, negative = displacement, actives largely listed as inhibitors. 0.074% of 350,000 active; note: potency is the fitted concentration of half-maximal effect; % is set by controls: 0 for no effect and ±100 for the full control effect; nearly all actives have a fitted effect of over 20% in size
Target sequence (P02791 2-175 limits assumed): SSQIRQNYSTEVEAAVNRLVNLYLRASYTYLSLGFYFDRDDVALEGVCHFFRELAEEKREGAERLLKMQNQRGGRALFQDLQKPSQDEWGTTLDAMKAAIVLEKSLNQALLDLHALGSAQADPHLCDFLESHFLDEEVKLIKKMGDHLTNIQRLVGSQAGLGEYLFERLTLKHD
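In PBS, apoferritin at 10 uM is loaded with 1-AMA from a 50% saturated solution. After 10 min of compound exposure at ambient temperature, reduced 535 nm fluorescence indicates probe displacement.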
* = called active by the depositor; ? = inconclusive; · = not tested or not shown; [ ] = another dose, or the depositor's remark. Only some compounds are listed: those with a hit (about 2.3% of all), similar ones and a draw of the others. Unless noted, calls come from the whole dose curve; as a rule, active = well fitted curve in the direction sought with a large enough effect; inconclusive = small, poorly fitted or top-dose-only effect, or another doubt; inactive = no such curve, though single readings can be large; an effect the other way counts as inactive or inconclusive.

SMILES | Nrf2 activator | A549 tox | mIDH1 inhibitor | Giardia killer | Nrf2 block | Anesthetic bind
Cc1ccc2occ(C(=O)c3ccco3)c(=O)c2c1 | 13µM* | -3% | 7% | 4 | 20% | ?
COc1ccc(NC(=O)C2CCC(N3C(=O)C4C5C=CC(C5)C4C3=O)CC2)cc1 (configuration not stated) | 0% | -3% | 10% | -16 | -9% | ?
Cc1c(-c2nc(-c3ccc4c(c3)OCO4)no2)nnn1-c1cccc(C(F)(F)F)c1 | 0% | 11% | · | · | ? | -3%
CCOc1cc(/C=C(/C#N)c2nc3ccccc3[nH]2)ccc1Oc1ccc([N+](=O)[O-])cn1 | 5% | 1% | -2% | -15 | ? | -6%
O=C(Nc1ccc(S(=O)(=O)N2CCOCC2)cc1)c1ccc([N+](=O)[O-])o1 | ? | -8% | 16% | -83* | -1% | -6%
CC(=O)c1cccc(NC(=O)C2Cc3c(-c4ccc(Cl)cc4)ccnc3O2)c1 (configuration not stated) | 0% | · | · | · | · | ·
Cc1ccc(S(=O)(=O)NCCc2cn3ccsc3n2)c(C)c1 | 5% | 0% | 27% | · | · | -15%
CC(=O)N1CCSc2ccc(S(=O)(=O)NCCc3ccc(C)cc3)cc21 | 3% | -4% | -9% | 11 | ? | -6%
O=C(CCl)Nc1ccc(S(=O)(=O)NC2=NCCCCC2)cc1 | 21% | ? | 3% | -23 | ? | ·
Cc1ccc(C)c(N2CCN(C(=O)CCCN3C(=S)NC(C)(C)CC3C)CC2)c1 (configuration not stated) | -1% | -5% | 13% | -6 | 16µM* | 0%
Cc1cccc(C(=O)Nc2cc3c(cc2C)n(C)c(=O)n3C)c1 | 12% | 4% | 4% | · | · | 26%
CCc1nc2ccccc2c(=O)n1NC(=O)c1c(O)c2ccccc2[nH]c1=O | -1% | -1% | -5% | -26 | 4% | -7%
O=C(COc1cccnc1[N+](=O)[O-])N1CCC(Cc2ccccc2)CC1 | 3% | 2% | -1% | -23 | 15µM* | ·
C=CC(=O)Nc1cccc(CN2C(=O)N(c3cc(OC)cc(OC)c3)Cc3cnc(NCCCCN(CC)CC)nc32)c1 | 6% | 6.5µM* | 8% | -16 | -8% | ·
Cc1ccc(C2=NC(c3ccc(F)cc3)=Nc3ccc(C)cc3N2)cc1 | 4% | 6% | · | · | ? | -8%
c1ccc(C(c2ccccc2)N2CCN(c3nc4ccccc4n4cnnc34)CC2)cc1 | 0% | -17% | -5% | 14 | 18µM* | -8%
O=C(NCc1cccs1)c1ccc(CSc2nc3ccncc3n2Cc2ccccc2)cc1 | 11% | -1% | 10% | · | 7% | 154%
CCOc1ccccc1NC(=O)c1nnn(CC(=O)Nc2ccc(OC)c(OC)c2)c1N | 0% | -4% | -2% | · | 18% | 0%
O=C(OCC#CCSc1nnc(-c2cccc3ccccc23)o1)c1cc2ccccc2s1 | · | -7% | · | · | 7% | ·
Cn1cc(CCNC(=O)CC2C(=O)NCCN2Cc2cccc(Oc3ccccc3)c2)cn1 (configuration not stated) | 0% | 6% | 7% | -3 | 15µM* | -18%
N#Cc1c(C(F)(F)F)cc(-c2cccs2)nc1SCc1cccnc1 | 8% | ? | 0% | -5 | 13µM* | -8%
O=C(N/N=C/c1c(Cl)nc2ccccn2c1=O)c1cccnc1 | 14µM* | 4% | 7% | -2 | ? | -4%
O=C(Nc1cccc(S(=O)(=O)N2CCCCC2)c1)c1cc2ccccc2o1 | 2% | -12% | -6% | 1 | 23µM* | ·
O=S(=O)(c1ccc2c(c1)OCCO2)N1CCN(S(=O)(=O)c2ccccc2Cl)CC1 | · | 4% | · | · | 16% | ·
CC1(C)CC2CC(C)(CN2c2ncnc3ccccc23)C1 (configuration not stated) | 0% | ? | 2% | 3 | 10µM* | 4%
SMILES | Nrf2 activator | A549 tox | mIDH1 inhibitor | Giardia killer | Nrf2 block | Anesthetic bind
COCCCNCCCOc1ccc(C(C)(C)c2ccccc2)cc1 | 1% | -1% | 3% | 0 | 2% | ?
CNC(=O)[C@H]1O[C@@H](n2cnc3c(NCc4cccc(I)c4)nc(Cl)nc32)[C@H](O)[C@@H]1O | 0% | -28% | -1% | 15 | 18µM* | ?
Cc1nc2ccc(NS(=O)(=O)c3c(F)cc(F)cc3Br)cc2s1 | 0% | -1% | -8% | -2 | 21µM* | ·
COc1cc(OC)cc(C(=O)Nc2cccc(-c3cn4ccsc4n3)c2)c1 | 5% | 6% | -5% | · | · | 29%
O=C(CSc1nc(-c2ccco2)nc2cc(=O)[nH]n12)Nc1ccccc1Cl | 14µM* | 18% | -9% | · | 0% | 0%
OC(C1=CC(=Cc2ccncc2)c2ccccc21)c1ccncc1 (configuration not stated) | ? | -21% | 2% | -8 | 21µM* | ·
Cc1ccc(NC(=O)CSCC(=O)O)cc1 | -1% | -9% | 7% | -7 | -10% | -4%
NC(=O)c1ccc(N2CCN(c3ccc(O)cc3)CC2)c([N+](=O)[O-])c1 | 1% | -22% | 2% | -6 | 18µM* | -12%
O=C(Nc1ccc(OC(F)F)cc1)c1ncc(Cl)c(Cl)c1Cl | 7.1µM* | 6% | 1% | 12 | 1% | -20%
O=C1/C(=C\c2ccc([N+](=O)[O-])cc2)CCc2ccccc21 | 3% | 15% | 14% | -91* | 8% | 5%
COc1ccccc1NS(=O)(=O)c1ccc2oc(SC)nc2c1 | 4% | 1% | 1% | -17 | 21µM* | 1%
Cc1oc(-c2ccccc2F)nc1CS(=O)(=O)CC(=O)N1CCN(c2ccc(Cl)cc2)CC1 | 0% | ? | 2% | · | 5.8µM* | 61%
COc1ccc(C(=O)N(Cc2cccs2)Cc2cccs2)c(O)c1 | · | 2% | · | · | 24% | ·
O=S(=O)(c1nccs1)N1CCN(c2nc(-c3cccs3)nc3ccccc23)CC1 | · | -1% | · | 2 | ? | ·
CC[C@H](C)C1OC(=O)[C@@H](C)[C@@H](CC)NC(=O)[C@H](C)N(C)C(=O)C(C)(C)C(=O)C(C)NC(=O)[C@H](Cc2ccc(OC)cc2)N(C)C(=O)[C@H](C(C)C)N(C)C(=O)CNC(=O)[C@H](CC(C)C)N(C)C(=O)CNC1=O (some centres not stated) | -2% | · | · | · | · | ·
O=C(/C=C/c1ccc(Cl)c([N+](=O)[O-])c1)Nc1cccc(NC(=O)c2ccco2)c1 | 15% | -3% | 3% | -6 | -9% | -10%
COc1ccc([N+](=O)[O-])cc1NC(=O)CSc1ccc2ccccc2c1 | ? | -16% | -11% | 14 | 18µM* | -16%
CC1(c2nnc(-c3ccccc3)o2)CC(c2c(Cl)cccc2Cl)=NO1 (configuration not stated) | 0% | -15% | -5%[38.3 µM] | 9 | 23µM* | ·
